ALR H2O2 inh: inhibitors of human sulfhydryl oxidase ALR; P55789; purified ALR, DTT oxidation, H2O2 HRP-luminol luminescence; inhibition, % (concentration not given with the values); 290,000 tested, 3.8% active;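 active = mean replicate inhibition above about 79%, with every replicate also reaching it, limit read from the data; inconclusive = only one of the two criteria met; inactive = mean below limit and not every replicate reaching it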
Target sequence (P55789 whole entry, looked up): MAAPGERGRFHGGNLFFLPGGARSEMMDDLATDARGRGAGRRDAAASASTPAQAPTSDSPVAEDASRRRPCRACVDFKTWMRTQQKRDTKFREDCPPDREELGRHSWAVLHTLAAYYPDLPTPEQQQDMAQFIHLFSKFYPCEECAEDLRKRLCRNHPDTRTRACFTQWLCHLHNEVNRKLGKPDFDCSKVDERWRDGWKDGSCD
Mot1-301 SUMO: SUMOylation pathway inhibition by Mot1-301 growth rescue; S. cerevisiae Mot1-301 growth rescue, ATP luminescence, 38.5C; percent above DMSO median, 100 means doubled; growth rescue, % at 18.8 µM; 320,000 tested, 1% active; AID 2716;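 active = every valid replicate shows activation above 250% relative to neutral control wells; inactive = the rest, any valid replicate at or below 250%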;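 also: OY570 slx delta 5 strain wells were the positive control but not used for scaling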
HIF act: HIF pathway transcriptional activation; U2OS HRE-luciferase reporter, luminescence; normalized: DMSO 0%, desferrioxamine 100%; activation, % at 7.5 µM (by protocol); 300,000 tested, 0.32% active; AID 1910;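 active = mean activation of at least 10% of the iron chelator positive control signal, with at least half of replicates also reaching 10%; inconclusive = mean and replicate majority disagree about reaching 10%; inactive = mean and most replicates under 10%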
M18AAP inhibitor: PfM18AAP enzyme inhibition | recombinant PfM18AAP, H-Glu-NHMec fluorogenic cleavage | inhibition, % at 7.35 µM | AID 1822 | 290,000 tested, 1.2% active;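 active = inhibition above the campaign mean inhibition over all tested compounds plus 3 SD, cut at about 28% in these data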;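 also: 0% = plate median of test compound wells and 100% = 2 mM ZnCl2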
* = called active by the depositor; ? = inconclusive; / = not tested or not shown; + = active, no number. This is a sample that favours compounds with a hit; in the whole collection about 5.3% have one here.

SMILES | ALR H2O2 inh | Mot1-301 SUMO | HIF act | M18AAP inhibitor
Cc1ccc(NC(=O)CSCc2ccco2)cc1 | 99* | 16 | 2 | 0
Cc1cc(C(C)(C)C)nc2[nH]n(-c3ccccc3)c(=O)c12 | 96* | -11 | 0 | 6
CCOc1ccc(NC(=O)COC(=O)CN2CCCCCC2=O)cc1 | 3 | -5 | / | /
O=C(NC(=S)N(Cc1ccccc1)c1ccccn1)C1CCCCC1 | 99* | 4 | 0 | 1
COc1ccc(S(=O)(=O)NCC2CCCN(Cc3cccc(C(C)=O)c3)C2)cc1 (configuration not stated) | 76* | 51 | 0 | -1
CCCCN(CCCNC(=O)C1CCCN(S(=O)(=O)CCC)C1)Cc1ccccc1 (configuration not stated) | / | 7 | -2 | 0
C/C(=N\NC(=O)c1nnn(-c2nonc2N)c1CN1CCCCC1)c1ccccc1O | / | -12 | 0 | 4
O=c1[nH]c(SCc2ccccc2Cl)nc2[nH]ncc12 | -20 | -7 | 0 | 48*
Nc1cnc(Nc2ccc(Br)cc2)nc1N | 96* | 0 | 1 | 7
CCN(Cc1ccncc1)C(=O)c1cc(Br)cc(Br)c1O | 94* | -5 | 0 | 8
CC1(C)c2[nH]c3ccccc3c2C[C@H]2C(=O)N(CCCCCO)CC(=O)N21 | -6 | -12 | -2 | -1
Cc1ccc(-c2c(C(=O)O)c(C(=O)O)c3n2CSC3)cc1 | 93* | -5 | 2 | -10
CC(=O)Cc1nsc(Nc2ccccc2)n1 | -1 | -6 | 1 | 4
CCN(CC)CCn1c2c(c(SCC(=O)Nc3nc(C)cs3)nc1=O)CCCC2 | 98* | 10 | 0 | /
O=C(O)COc1ccccc1/C=C1\SC(=S)N(NC(=O)c2ccccc2O)C1=O | 63 | 11 | -3 | /
O=C(NCC1CCCO1)/C(=C/c1cn(-c2ccccc2)nc1-c1cccnc1)NC(=O)c1ccccc1 (configuration not stated) | 2 | 7 | -1 | -1
C=CCn1c(CCC(O)COCCCCC)n[nH]c1=S (configuration not stated) | 96* | -11 | 0 | 7
COc1ccccc1NC(=O)c1cc(=O)[nH]c2ccccc12 | 99* | -16 | -15 | -9
N#C/C(=N\Nc1cccc(C(F)(F)F)c1)C(=O)c1ccsc1 | 4 | 9 | 2 | -7
CC(C)NC(=O)/C(C#N)=C/c1ccc(N(C)C)o1 | 98* | -3 | 1 | 5
COc1ccc(CN(C)C(=O)Cc2ccc(S(=O)(=O)N3CCOCC3)s2)cc1OC | -9 | 2 | / | /
O=C(NCC(=O)N(Cc1ccccc1)C(C(=O)NC1CCCC1)c1ccncc1)c1ccco1 (configuration not stated) | 2 | -5 | 1 | 6
COc1ccc(/C=c2\s/c(=C\C(=O)C(C)(C)C)[nH]c2=O)cc1O | 89* | -12 | 0 | 19
CCCCc1nc2cc(C(=O)N3CCN(c4nc(C)cnc4C)CC3)ccc2o1 | -3 | 5 | 1 | -9
COc1ccccc1NC(=S)NNC(=O)c1cc(C)nn1C | ? | -7 | 2 | 9
SMILES | ALR H2O2 inh | Mot1-301 SUMO | HIF act | M18AAP inhibitor
O=C(CSc1nc2[nH]c(=O)cc(O)c2s1)Nc1cccc(Br)c1 | 99* | 5 | / | /
CCOC(=O)c1cn(CC(=O)Nc2cccc(F)c2)nn1 | -7 | 14 | 0 | -5
O=C(CSc1ccc(-c2ccco2)nn1)Nc1ccccc1 | 98* | 183 | 0 | -1
COc1cccc(C(=O)Nc2ccc(NC(C)=O)cc2)c1 | -8 | -7 | 3 | 1
CCC1CCCCN1CCCNC(=O)CS(=O)(=O)Cc1nc(-c2cccc(OC)c2)oc1C (configuration not stated) | 98* | 3 | 0 | 2
CC(=O)Nc1ccc(-c2csc(N/N=C\c3ccncc3)n2)cc1 | 99* | 0 | 1 | 9
O=C(COc1ccc(Cl)cc1Cl)NC(=S)N1CCCc2ccccc21 | 98* | 86 | 0 | 19
CCCCCCOc1ccc(/C(N)=N/O)cc1 | 99* | -9 | 2 | -4
CCOC(=O)C1(CCOc2ccccc2)CCN(Cc2ccc3nonc3c2)CC1 | -3 | 7 | -2 | 0
CCOc1cc(/C=N/NC(=O)c2ccccc2OCc2ccc(F)cc2)ccc1O | 50 | -7 | / | /
CN(C)c1ccc(/C=N/n2c(-c3cccnc3)n[nH]c2=S)cc1 | 98* | 8 | 0 | 20
CCOC(=O)C1CCN(C(=O)c2c(-c3ccccc3)noc2C)CC1 | -6 | 765* | 0 | -1
CCN(CCO)Cc1cc(=O)oc2cc3c(cc12)CCC3 | 87* | -9 | 0 | 0
Cc1ccc(N2CC(C(=O)Nc3cccc(C(=O)NC4CC4)c3)CC2=O)cc1 (configuration not stated) | / | 9 | / | /
Cc1ccc(S(=O)(=O)NCC(=O)OCc2csc(-c3ccccc3)n2)cc1 | 17 | -3 | 0 | -1
Cc1ccc(NC(=O)C2CC2C)cc1S(=O)(=O)N1CCOCC1 (configuration not stated) | 0 | -14 | 0 | /
O=C(Cn1[nH]c(=O)c2ccccc2c1=O)OCC(=O)c1ccccc1 | -1 | -16 | / | /
Cc1cc(-c2cc(C(=O)Nc3ccccc3)on2)nc(NC2CCCC2)n1 | -5 | -7 | 0 | /
Cc1ccc(S(=O)(=O)NC(=O)Nc2cc(C)ccc2F)cc1 | -7 | 33 | 0 | -8
COc1ccc(/C=N/NC(=O)c2ccc(C)nc2)cc1O | 97* | 7 | 0 | 5
NC(=O)C1CCN(c2nc(-c3ccc4c(c3)OCCO4)cs2)CC1 | 98* | 5 | / | /
Clc1ccc(-c2nc3cnccn3c2Nc2ccc3c(c2)OCO3)cc1 | 98* | -6 | 0 | 31*
Cc1ccc(NNC(=O)c2c(C)noc2C)cc1Cl | 53 | 181 | -1 | 30*
CNNC(=O)C(C)NC(=O)c1ccc(Br)cc1 (configuration not stated) | 30 | 0 | 38* | 3
CCCC1COC(Cn2cncn2)(c2ccc(C)cc2)O1 (configuration not stated) | / | 281* | 0 | 3
SMILES | ALR H2O2 inh | Mot1-301 SUMO | HIF act | M18AAP inhibitor
Cn1c(-c2sccc2OCc2ccccc2)n[nH]c1=S | 97* | 9 | 1 | 9
O=C(CCN1CCC(c2cccs2)=N1)c1cccs1 | 34 | 12 | 4 | 3
CCOc1ccc(/C=C/C(=O)c2c(O)cc(C)oc2=O)cc1 | 95* | 270 | 3 | -1
COc1cccc(-c2nc(CS(=O)(=O)CC(=O)NCCCN3CCc4ccccc4C3)c(C)o2)c1 | 99* | 36 | 0 | 0
Cc1ccc(C)c(NC(=O)CSc2nc3ccc(N4C(=O)c5ccccc5C4=O)cc3s2)c1 | 86* | 24 | 0 | -6
O=C(O)CCN1C(=O)/C(=C\c2ccc(-c3nc4ccccc4s3)o2)SC1=S | 98* | 26 | 0 | -4
O=C(CNc1ccccc1)NNC1=NCCC1 | 2 | 10 | 0 | 9
CC1CCN(CC(=O)Nc2nc(-c3ccccc3)cs2)CC1 | -5 | -3 | 0 | -12

Bioassay records: PubChem BioAssay, several laboratories
